Assay results as given in PubChem BioAssay (EPA / NIEHS).
Inconclusive results are not listed. A structure can be active in one record and inactive in another. The source made the active and inactive calls. The calls were made as follows: active = hit-call score of the fitted dose curve at least 0.9, where 1 is the maximum; inconclusive = response in the unintended direction; inactive = score below 0.9.

Target: Estrogen receptor (Homo sapiens) (UniProt P03372)
Experiment: NVS_NR_hER: NovaScreen (NVS) Nuclear Receptor Binding Assay for human Estrogen Receptor (ER) (AID 2283348)
Protocol: NVS_NR_hER is a biochemical, single-readout assay that uses extracted gene-proteins from MCF7 in a cell-free assay. Measurements were taken 18 hours after chemical dosing in a 96-well plate.NVS_NR_hER is one of one assay component(s) measured or calculated from the NVS_NR_hER assay. It is designed to make measurements of radioligand binding, a form of binding reporter, as detected with scintillation counting signals by Lysate-based radiodetection technology.Data from the assay component NVS_NR_hER was analyzed into 1 assay endpoint. This assay endpoint, NVS_NR_hER, was analyzed in the positive analysis fitting direction relative to DMSO as the negative control and baseline of activity. Using a type of binding reporter, loss-of-signal activity can be used to understand changes in the binding as they relate to the gene ESR1. Furthermore, this assay endpoint can be referred to as a primary readout, because the performed assay has only produced 1 assay endpoint. To generalize the intended target to other relatable targets, this assay endpoint is annotated to the nuclear receptor intended target family, where the subfamily is steroidal.
Binding assays used specific radioligands (tritiated, iodinated) with non-radioactive competitive displacement ligands in agonist or antagonist protocols (as indicated) and various reference compounds and inhibitors to titrate specific binding to receptors and transporters. Most enzyme assays (CYPs, kinases, phosphatases, proteases, HDACs) used recombinant protein and specific substrates (fluorescence mostly, some colorimetric and radioactive) and inhibitors, followed by a biochemical separation of substrate and product. All assays for the biochemical HTS were initially run in duplicate at a single concentration (10 uM for CYP450 assays and 25 uM for all others). […] Each assay was run with positive and negative controls, and concurrent controls on every plate. The follow-up (secondary) screen tested active chemical-pairs in concentration series, as well as a few additional assays not tested in the primary screen, some selected negative inactives, and several cases re-run in the concentration series for confirmatory purposes.

Chain of Estrogen receptor (Homo sapiens) (P03372 whole entry, looked up): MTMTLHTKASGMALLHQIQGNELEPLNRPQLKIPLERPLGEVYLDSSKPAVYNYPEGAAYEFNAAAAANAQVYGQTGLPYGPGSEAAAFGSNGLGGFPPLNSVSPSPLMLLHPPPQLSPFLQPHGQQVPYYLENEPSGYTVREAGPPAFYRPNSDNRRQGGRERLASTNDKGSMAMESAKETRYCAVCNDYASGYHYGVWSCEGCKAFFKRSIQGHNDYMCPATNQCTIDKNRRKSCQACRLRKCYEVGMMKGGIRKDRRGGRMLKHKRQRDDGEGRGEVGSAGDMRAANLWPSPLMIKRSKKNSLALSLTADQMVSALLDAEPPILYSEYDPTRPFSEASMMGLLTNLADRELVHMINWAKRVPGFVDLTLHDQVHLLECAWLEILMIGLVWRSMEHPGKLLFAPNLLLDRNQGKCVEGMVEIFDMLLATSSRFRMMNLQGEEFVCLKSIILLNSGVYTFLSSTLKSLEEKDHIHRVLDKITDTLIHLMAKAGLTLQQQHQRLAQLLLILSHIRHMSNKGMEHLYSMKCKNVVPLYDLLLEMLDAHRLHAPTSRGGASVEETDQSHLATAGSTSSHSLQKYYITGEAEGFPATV

SMILES	outcome	AC50
Nc1ccc([N+](=O)[O-])cc1O	inactive	
CC(Cc1ccc(O)c(O)c1)C(C)Cc1ccc(O)c(O)c1 (stereo unspecified)		0.705 µM (active)
CCCCC(CC)COP(=O)(O)OCC(CC)CCCC (stereo unspecified)	inactive	
c1ccc(B(c2ccccc2)c2ccccc2)cc1		13.9 µM (active)
CN(C)Cc1ccccc1O	inactive	
C#C[C@]1(O)CC[C@H]2[C@@H]3CCc4cc(OC)ccc4[C@H]3CC[C@@]21C	inactive	0.00229 µM (active)
Oc1ccc(Nc2ccccc2)cc1		8.86 µM (active)
CCCCCCCCCCCCCCCC[N+](C)(C)Cc1ccccc1	inactive	
Cc1cc(C)cc(O)c1	inactive	
C(=C(c1ccccc1)c1ccccc1)c1ccccc1	inactive	
